Assay results as given in PubChem BioAssay (NCATS).
Results filed as inconclusive are left out. Entries that show only a call come without a potency. The source made the active and inactive calls. Unless noted, calls come from the whole dose curve; as a rule, active = well fitted curve in the direction sought with a large enough effect; inconclusive = small, poorly fitted or top-dose-only effect, or another doubt; inactive = no such curve, though single readings can be large; an effect the other way counts as inactive or inconclusive.

Columns and labels:
[1] = AP1 Signaling Pathway (AID 357; active = well fitted curve in either direction with a large enough effect, not every such curve was filed as active;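 note: ME-180 reporter cells stimulated with EGF at its EC50 level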)
Summary of the method: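 Modulation of EGF-driven AP-1 transcription was assessed with a beta-lactamase reporter in ME-180 cells. Compound and EC50 EGF were co-incubated 5 hours at 37 °C before 2.5-hour CCF4 loading at room temperature and dual-emission reading.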

[2] = molecular target: Cytochrome P450 1A2 (Homo sapiens) (UniProt P05177); assay: p450-cyp1a2 (AID 410; calls by dose curve; note: potency is the fitted concentration of half-maximal effect)
Sequence of Cytochrome P450 1A2 (Homo sapiens) (P05177 whole entry, looked up): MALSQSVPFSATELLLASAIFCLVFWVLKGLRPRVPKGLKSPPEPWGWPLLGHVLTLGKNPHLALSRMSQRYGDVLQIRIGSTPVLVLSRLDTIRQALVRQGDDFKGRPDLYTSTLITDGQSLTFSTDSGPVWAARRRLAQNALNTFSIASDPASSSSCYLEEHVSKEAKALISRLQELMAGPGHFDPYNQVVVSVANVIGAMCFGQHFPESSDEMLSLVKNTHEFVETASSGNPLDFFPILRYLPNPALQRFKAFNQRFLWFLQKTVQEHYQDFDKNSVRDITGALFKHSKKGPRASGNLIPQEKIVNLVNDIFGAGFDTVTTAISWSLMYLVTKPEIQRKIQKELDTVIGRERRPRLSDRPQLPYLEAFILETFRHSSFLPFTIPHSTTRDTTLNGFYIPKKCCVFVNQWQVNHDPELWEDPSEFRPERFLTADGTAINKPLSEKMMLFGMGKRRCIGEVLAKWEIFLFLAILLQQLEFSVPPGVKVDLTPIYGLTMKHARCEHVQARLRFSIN
Summary of the method: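 Luminescent readout of luciferin formed from Luciferin-ME by human CYP1A2; data normalized against complete inhibition by 57 uM furafylline. Enzyme 20nM, substrate 100uM at Km, 100mM KPO4 buffer, 60 min reaction at room temperature.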

[3] = NFAT Signaling Pathway (AID 444; active = well fitted curve in either direction with a large enough effect, not every such curve was filed as active;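 note: carbachol stimulus at about its EC50 of 1 µM final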); details: Jurkat NFAT-bla M1, carbachol, beta-lactamase ratio, 5 h; at 17.2 µM (top of the series) unless noted
Summary of the method: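 Jurkat cells carrying an NFAT-driven β-lactamase reporter and co-transfected muscarinic M1 receptor were treated with compound plus carbachol (1 uM final, an EC50 level) for 5 h at 37 °C. CCF4 loading followed for 1 h at RT; 460/530 nm ratio gave %activity.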

[4] = Stat Signaling Pathway (AID 446; active = well fitted curve in either direction with a large enough effect, not every such curve was filed as active;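 note: ME-180 cervical cancer cells given 40 pM IL-6 alongside compound; SIE-controlled beta-lactamase reporter measured as 460/530 nm FRET emission ratio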)
Summary of the method: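 ME-180 SIE-bla cells; overnight plating; cpd + IL-6 40 pM, 5 h, 37 C; LiveBLAzer 2.5 h RT; 460/530 nm emission ratio. Normalized to 300 pM IL-6 and 125 nM JAK inhibitor controls.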

[5] = molecular target: Glucocorticoid receptor (Homo sapiens) (UniProt P04150); assay: GR-GFP Redistribution (AID 450;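 active = compounds whose dose series gives a full or clear partial fitted curve of increased nuclear translocation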; note: potency is the fitted concentration of half-maximal effect); details: U2OS GR-GFP nuclear translocation, laser cytometry, 2 h
Sequence of Glucocorticoid receptor (Homo sapiens) (P04150 whole entry, looked up, the tested form may be a part): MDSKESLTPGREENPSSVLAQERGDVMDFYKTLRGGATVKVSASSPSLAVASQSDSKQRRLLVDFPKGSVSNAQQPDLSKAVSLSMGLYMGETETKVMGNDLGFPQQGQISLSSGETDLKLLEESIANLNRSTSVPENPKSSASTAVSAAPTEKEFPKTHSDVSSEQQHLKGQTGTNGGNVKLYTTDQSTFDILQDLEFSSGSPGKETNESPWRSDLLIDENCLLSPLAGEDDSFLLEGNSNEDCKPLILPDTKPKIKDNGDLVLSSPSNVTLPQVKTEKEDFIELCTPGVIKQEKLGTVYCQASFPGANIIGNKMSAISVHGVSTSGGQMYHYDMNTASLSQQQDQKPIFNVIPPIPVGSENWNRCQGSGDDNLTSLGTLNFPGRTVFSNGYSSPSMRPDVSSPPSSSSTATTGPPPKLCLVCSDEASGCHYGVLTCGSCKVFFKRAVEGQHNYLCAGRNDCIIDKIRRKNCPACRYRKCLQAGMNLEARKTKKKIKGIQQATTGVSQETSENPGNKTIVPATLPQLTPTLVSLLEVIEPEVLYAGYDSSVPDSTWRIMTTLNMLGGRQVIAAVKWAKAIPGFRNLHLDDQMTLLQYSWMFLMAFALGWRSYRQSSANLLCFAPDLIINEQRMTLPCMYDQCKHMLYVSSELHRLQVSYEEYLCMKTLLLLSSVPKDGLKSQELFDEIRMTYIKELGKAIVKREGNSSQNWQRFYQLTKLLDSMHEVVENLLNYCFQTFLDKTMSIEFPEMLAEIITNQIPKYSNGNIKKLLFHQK

[6] = molecular target: Glucocorticoid receptor (Homo sapiens) (UniProt P04150); assay: GR-EFC Redistribution (AID 451; calls by dose curve; note: potency is the fitted concentration of half-maximal effect); details: CHO-K1 GR-EFC translocation, beta-gal luminescence, 2 h
Summary of the method: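 CHO-K1 cells stably expressing nuclear-localized β-gal enzyme acceptor and GR fused C-terminally to the enzyme donor fragment; ligand-driven nuclear translocation restores β-gal by complementation. Compounds titrated up to 46 uM final, 2 h at 37 °C; luminescence read.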

[7] = molecular target: Mitogen-activated protein kinase 10 (Mus musculus) (UniProt Q61831); assay: JNK3 AlphaScreen Assay (AID 530; active = well fitted curve in either direction with a large enough effect, not every such curve was filed as active;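 note: kinase came from lysate of stimulated human HepG2 cells; signal reports phosphorylation of biotinylated GST-cJun 1-79 at Ser73 with 10 µM ATP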)
Summary of the method: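 Inhibitors reduce antibody binding to phosphorylated biotin-cJun, lowering AlphaScreen luminescence. Lysates from HepG2 cells pre-activated by IL-1beta plus TNF-alpha supplied JNK3; compounds were titrated.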

[8] = molecular target: 3',5'-cyclic-AMP phosphodiesterase 4B (Homo sapiens) (UniProt Q07343); assay: qHTS Assay for Inhibitors of PDE-IV (AID 607; active = well fitted activation curve with a large enough effect in the main read-out, with a control signal flat, not every such curve was filed as active)
Sequence of 3',5'-cyclic-AMP phosphodiesterase 4B (Homo sapiens) (Q07343 whole entry, looked up): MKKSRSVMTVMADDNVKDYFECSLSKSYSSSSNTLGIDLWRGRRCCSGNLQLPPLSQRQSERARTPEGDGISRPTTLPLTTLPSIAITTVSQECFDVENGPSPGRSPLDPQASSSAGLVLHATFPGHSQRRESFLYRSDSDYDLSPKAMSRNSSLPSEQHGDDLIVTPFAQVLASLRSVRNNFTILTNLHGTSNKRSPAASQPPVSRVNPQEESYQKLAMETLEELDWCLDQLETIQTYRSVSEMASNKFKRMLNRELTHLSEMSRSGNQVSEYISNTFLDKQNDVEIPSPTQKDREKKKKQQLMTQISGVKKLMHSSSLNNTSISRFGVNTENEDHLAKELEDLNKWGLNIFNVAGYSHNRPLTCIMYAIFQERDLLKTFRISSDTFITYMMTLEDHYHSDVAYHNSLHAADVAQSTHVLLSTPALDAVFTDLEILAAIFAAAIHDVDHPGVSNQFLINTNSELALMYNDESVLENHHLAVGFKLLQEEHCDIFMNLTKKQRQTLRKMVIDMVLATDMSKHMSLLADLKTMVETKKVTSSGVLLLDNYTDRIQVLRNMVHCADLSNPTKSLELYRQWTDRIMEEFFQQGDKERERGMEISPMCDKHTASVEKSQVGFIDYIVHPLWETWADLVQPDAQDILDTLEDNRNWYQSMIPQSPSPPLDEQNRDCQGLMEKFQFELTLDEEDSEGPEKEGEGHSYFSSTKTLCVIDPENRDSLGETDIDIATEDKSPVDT
Summary of the method: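 ACTOne HEK293 cells carry a modified cAMP-gated CNG channel and express endogenous PDE4; plated 1000 cells/well, compounds up to 22.9 uM final. Membrane-potential dye fluorescence (ex 535/em 590) was read; parental cells received 10 uM forskolin + 100 uM RO 20-1724.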

[9] = qHTS Assay for Lipid Storage Modulators (AID 1519; calls by dose curve); details: Drosophila S3 cells, BODIPY lipid droplet/cell ratio, laser cytometry, cells loaded with oleic acid
Summary of the method: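 Cells seeded at 5,000 per well were treated with compounds over a concentration series and loaded with oleic acid (400 uM, as added). Lipid droplet fluorescence (488 nm excitation, 500-530 nm channel) was read by laser-scanning cytometry and normalized to 20 uM Triacsin C.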

[10] = molecular target: Ubiquitin carboxyl-terminal hydrolase 1 (Homo sapiens) (UniProt O94782); assay: Inhibitors of USP1/UAF1: Pilot qHTS (AID 504865);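 note: rhodamine fluorescence freed from ubiquitin-rhodamine substrate followed over time; top concentration of the series differs between compounds; nearly all actives have a fitted effect of over 35% in size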
Sequence of Ubiquitin carboxyl-terminal hydrolase 1 (Homo sapiens) (O94782 whole entry, looked up): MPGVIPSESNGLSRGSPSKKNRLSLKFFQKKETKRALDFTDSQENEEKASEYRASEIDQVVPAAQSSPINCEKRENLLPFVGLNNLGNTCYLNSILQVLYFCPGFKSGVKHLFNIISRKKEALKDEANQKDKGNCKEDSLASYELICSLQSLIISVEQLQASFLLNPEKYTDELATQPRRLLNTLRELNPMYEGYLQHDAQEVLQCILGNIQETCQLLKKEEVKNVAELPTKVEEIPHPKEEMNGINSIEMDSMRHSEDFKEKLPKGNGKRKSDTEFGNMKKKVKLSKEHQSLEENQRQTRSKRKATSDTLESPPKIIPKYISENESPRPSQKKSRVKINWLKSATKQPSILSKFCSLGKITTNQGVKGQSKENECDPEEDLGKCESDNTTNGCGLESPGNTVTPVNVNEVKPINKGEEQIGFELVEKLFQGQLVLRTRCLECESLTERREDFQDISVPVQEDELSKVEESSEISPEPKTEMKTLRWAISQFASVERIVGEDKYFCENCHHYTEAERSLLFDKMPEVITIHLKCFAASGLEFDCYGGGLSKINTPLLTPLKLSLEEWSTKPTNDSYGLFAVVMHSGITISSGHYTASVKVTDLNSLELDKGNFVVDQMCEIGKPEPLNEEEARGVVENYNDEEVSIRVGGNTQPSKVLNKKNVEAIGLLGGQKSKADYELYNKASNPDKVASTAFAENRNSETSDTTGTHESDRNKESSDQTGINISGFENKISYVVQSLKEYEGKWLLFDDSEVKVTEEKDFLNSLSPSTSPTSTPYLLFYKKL
Summary of the method: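 USP1/UAF1 complex (1nM) preincubated with compound 15 min at room temperature, then Ub-Rho substrate (150nM final) added. Fluorescence read kinetically at 480/540 nm, 6 reads every 60 seconds. Buffer: 50mM HEPES pH 7.8, 0.5mM EDTA, 0.1 mg/ml BSA, 1mM TCEP, 0.01% Tween-20.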

[11] = molecular target: ATP-dependent 6-phosphofructokinase (Trypanosoma brucei brucei) (UniProt O15648); assay: qHTS Assay to Find Inhibitors of T. brucei phosphofructokinase: hit validation (AID 492961);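 note: luminescence reports ADP formed as PFK phosphorylates fructose-6-phosphate with ATP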
Sequence of ATP-dependent 6-phosphofructokinase (Trypanosoma brucei brucei) (O15648 whole entry, looked up): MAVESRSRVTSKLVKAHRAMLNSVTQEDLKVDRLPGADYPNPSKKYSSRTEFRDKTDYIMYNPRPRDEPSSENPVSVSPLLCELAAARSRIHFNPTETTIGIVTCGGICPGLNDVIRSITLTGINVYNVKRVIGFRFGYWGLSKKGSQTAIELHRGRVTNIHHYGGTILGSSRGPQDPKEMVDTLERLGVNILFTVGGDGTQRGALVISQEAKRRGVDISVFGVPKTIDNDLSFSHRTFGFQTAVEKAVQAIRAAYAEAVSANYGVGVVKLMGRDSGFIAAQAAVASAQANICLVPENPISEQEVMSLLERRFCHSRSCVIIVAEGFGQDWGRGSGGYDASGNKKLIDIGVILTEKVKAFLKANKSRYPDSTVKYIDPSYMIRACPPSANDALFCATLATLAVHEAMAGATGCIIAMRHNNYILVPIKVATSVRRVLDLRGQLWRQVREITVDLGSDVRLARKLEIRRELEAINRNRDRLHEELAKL
Summary of the method: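 Reaction: 0.1 M triethanolamine pH 8.0, 5 mM MgCl2, F6P 0.5 mM, ATP 0.1 mM, PFK 1.25 nM, 45 min RT. Read-out: ADP-Glo luminescence. Analysis: concentration-response fits, classed by r2 and efficacy.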

[12] = qHTS profiling for inhibitors of Plasmodium falciparum proliferation (AID 504749); note: nearly all actives have a fitted effect of over 60% in size; details: P. falciparum in erythrocytes, SYBR Green DNA, 72 h, at 12.8 µM (top of the series)
Summary of the method: (§1)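 Parasite proliferation within erythrocytes, 72 h exposure. Endpoint: SYBR Green I fluorescence after overnight lysis at room temperature. Controls: 0.29 uM artemisinin, DMSO.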

[13] = test system: C2A; assay: as above; details: P. falciparum in erythrocytes, SYBR Green DNA, 72 h; series mostly up to 12.8 µM
Summary of the method: as §1

[14] = test system: CP191; assay: as above; details: P. falciparum in erythrocytes, SYBR Green DNA, 72 h; series mostly up to 12.8 µM
Summary of the method: as §1

[15] = test system: CP217; assay: as above; details: P. falciparum in erythrocytes, SYBR Green DNA, 72 h; series mostly up to 12.8 µM
Summary of the method: as §1

[16] = test system: CP250; assay: as above; details: P. falciparum in erythrocytes, SYBR Green DNA, 72 h; series mostly up to 12.8 µM
Summary of the method: as §1

[17] = test system: CP256; assay: as above; details: P. falciparum in erythrocytes, SYBR Green DNA, 72 h; series mostly up to 12.8 µM
Summary of the method: as §1

[18] = test system: FAB9; assay: as above; details: P. falciparum in erythrocytes, SYBR Green DNA, 72 h; series mostly up to 12.8 µM
Summary of the method: as §1

[19] = test system: JCK; assay: as above; details: P. falciparum in erythrocytes, SYBR Green DNA, 72 h; series mostly up to 12.8 µM
Summary of the method: as §1

[20] = test system: SC27B; assay: as above; details: P. falciparum in erythrocytes, SYBR Green DNA, 72 h; series mostly up to 12.8 µM
Summary of the method: as §1

[21] = measured here: cell count channel max response
[22] = measured here: lipid channel max response

C[C@]1(OC(=O)/C=C\c2ccccc2)C[C@@H](O)[C@@]2(O)C=CO[C@@H](O[C@H]3O[C@@H](CO)[C@@H](O)[C@@H](O)[C@@H]3O)[C@H]21
outcome [1]: inactive
Potency [2]: inactive
activity change, negative = inhibition [3]: -11% (inactive)
outcome [4]: inactive
Potency [5]: > 20.6 µM (inactive)
Potency [6]: > 20.6 µM (inactive)
Potency [7]: inactive
outcome [8]: inactive
activity change, negative = inhibition ([9]; at 25.7 µM (top of the series)): -2.22% (inactive)
max response [9, 21]: -15.8%
max response [9, 22]: -17.4%
Potency [10]: inactive

CCC(C)C(=O)O[C@H]1C[C@@H](C)C=C2C=C[C@H](C)[C@H](CC[C@@H]3C[C@@H](O)CC(=O)O3)C21 (stereo partly drawn)
activity change, negative = inhibition ([9]; at 57.5 µM (top of the series)): -9.81% (inactive)
max response [9, 21]: 22%
max response [9, 22]: 13.2%

CC(=O)OCC(=O)[C@@]1(O)CC[C@@H]2[C@H]3CCC4=CC(=O)C=C[C@]4(C)[C@]3(F)[C@@H](O)C[C@@]21C
outcome [1]: inactive
Potency [2]: inactive
activity change, negative = inhibition [3]: -2.98% (inactive)
outcome [4]: inactive
Potency [5]: 0.00326 µM (active)
Potency [6]: 0.035 µM (active)
Potency [7]: inactive
outcome [8]: inactive
activity change, negative = inhibition ([9]; at 25.7 µM (top of the series)): 0.563% (inactive)
max response [9, 21]: 15.5%
max response [9, 22]: -0.686%
outcome [11]: inactive
Potency [10]: inactive
activity, negative = inhibition ([12]; parasite line A): -3.89% (inactive)
activity, negative = inhibition ([12]; parasite line B): 16% (inactive)
Potency [13]: inactive
Potency [14]: inactive
Potency [15]: inactive
Potency [16]: inactive
Potency [17]: inactive
Potency [18]: inactive
Potency [19]: inactive
Potency [20]: inactive

C[N+]12CCC(CC1)[C@@H](OC(=O)C(O)(c1ccccc1)c1ccccc1)C2
outcome [1]: inactive
Potency [2]: inactive
activity change, negative = inhibition [3]: -57.3% (active)
outcome [4]: inactive
Potency [5]: > 20.6 µM (inactive)
Potency [6]: > 20.6 µM (inactive)
Potency [7]: inactive
outcome [8]: inactive
activity change, negative = inhibition ([9]; at 25.7 µM (top of the series)): -3.29% (inactive)
max response [9, 21]: -12.1%
max response [9, 22]: -15%
outcome [11]: inactive
activity, negative = inhibition ([12]; parasite line A): 11.6% (inactive)
activity, negative = inhibition ([12]; parasite line B): 16% (inactive)
Potency [13]: inactive
Potency [14]: inactive
Potency [15]: inactive
Potency [16]: inactive
Potency [17]: inactive
Potency [18]: inactive
Potency [19]: inactive
Potency [20]: inactive

COc1c2c(nc3ccccc13)O[C@H]([C@@](C)(O)CO)C2
outcome [1]: inactive
Potency [2]: 12.6 µM (active)
activity change, negative = inhibition [3]: -17.9% (inactive)
outcome [4]: inactive
Potency [5]: > 20.6 µM (inactive)
Potency [6]: > 20.6 µM (inactive)
Potency [7]: inactive
activity change, negative = inhibition ([9]; at 25.7 µM (top of the series)): 1.14% (inactive)
max response [9, 21]: -17.8%
max response [9, 22]: -15.2%
Potency [10]: inactive

O=C(NC[C@@H](O)CO)c1c(I)c(C(=O)NC[C@@H](O)CO)c(I)c(N(CCO)C(=O)CO)c1I
outcome [1]: inactive
Potency [2]: inactive
activity change, negative = inhibition [3]: -8.22% (inactive)
outcome [4]: inactive
Potency [5]: > 20.6 µM (inactive)
Potency [6]: > 20.6 µM (inactive)
Potency [7]: inactive
outcome [8]: inactive
activity change, negative = inhibition ([9]; at 25.7 µM (top of the series)): -2.29% (inactive)
max response [9, 21]: -1.01%
max response [9, 22]: -0.682%
outcome [11]: inactive
activity, negative = inhibition ([12]; parasite line A): 7.51% (inactive)
activity, negative = inhibition ([12]; parasite line B): 8.28% (inactive)
Potency [13]: inactive
Potency [14]: inactive
Potency [15]: inactive
Potency [16]: inactive
Potency [17]: inactive
Potency [18]: inactive
Potency [19]: inactive
Potency [20]: inactive
